Test results taken from PubChem BioAssay AID1038 (National Center for Advancing Translational Sciences (NCATS), 2008).
Inconclusive results are not listed. The source made the active and inactive calls. Calls come from the whole dose curve.

Test: Normal 1 Cell Viability Secondary Assay for qHTS Assay for Epigenetic Modulators
Details: Normal 1 bronchial epithelial viability, MTS, 4 d
Description: NIH Molecular Libraries Screening Centers Network [MLSCN] NIH Chemical Genomics Center [NCGC] MLSCN Grant: 1 X01 MH079860-01 Assay Provider: Elisabeth D. Martinez, University of Texas SW Medical Center NCGC Assay Overview: This secondary assay characterizes selected actives identified in the qHTS of the Locus Derepression (LDR) assay (PubChem AID 597). The LDR assay detects the derepression of a GFP reporter that is stably integrated in a region of the genome of murine c127i mammary cells that is presumably silenced. Compounds that cause derepression of the locus to express GFP are identified by enumerating GFP positive cells using a laser-scanning microplate cytometer. Selected LDR actives were assayed for killing of Normal 1, a patient-derived normal bronchial epithelial line matched to NSCLC 1, a nonsmall cell lung carcinoma line from the same patient. The Normal 1 line assays the cytoxicity of test compounds on normal lung cells. Normal 1 cell viability was measured using Cell Titer 96 AQueous One (Promega), an assay which detects the ability of metabolically active cells to reduce a tetrazolium salt substrate (MTS), into a soluble formazan product that can be measured by colorimetry.
NCGC Assay Protocol Summary Normal 1 cells were plated in 96-well flat bottom tissue culture dishes (Corning) and grown overnight at 37 C and 5% CO2, then treated with compounds, incubated 4 days, and assayed for viability using the Cell Titer 96 AQueous One kit (Promega) according to the manufacturer's protocol. Absorbance at 490 nm and 650 nm (reference) was measured by a Spectra Max (Molecular Devices). Data were normalized to the untreated control (100% viability). Each cell line was tested in one or two independent assays, each containing 4 or 8 replicates. For further details, see R.L. Johnson, W. Huang, A. Jadhav, C.P. Austin, J. Inglese, E.D. Martinez, A Quantitative High-Throughput Screen Identifies Potential Epigenetic Modulators of Gene Expression, Analytical Biochemistry (2007), doi: 10.1016/j.ab.2007.12.028

Structure (SMILES) | Potency | outcome
CC(/C=C/C(=O)NO)=C\[C@@H](C)C(=O)c1ccc(N(C)C)cc1 | 200 nM (active) | 
CN1C(=S)SC(c2ccccc2)N(C)C1c1ccccc1 (configuration not stated) |  | inactive
CC(C)C(=O)NC(c1ccco1)c1ccc2cccnc2c1O (configuration not stated) | 9000 nM (active) | 
O=Nc1ccc(O)c2ncccc12 | 3000 nM (active) | 
CC(C)C(=O)NC(c1ccc(N(C)C)cc1)c1ccc2cccnc2c1O (configuration not stated) | 6000 nM (active) | 
O=C(CSc1cccc2cccnc12)NCc1ccccc1 |  | inactive
CC(C)C(=O)NC(c1ccco1)c1cc([N+](=O)[O-])c2cccnc2c1O (configuration not stated) | 800 nM (active) | 
